Active and inactive are the calls of the source.
What was measured:
[1] = E. coli DRC41 culture turbidity changes, primary screen, E. coli filamentation inducer project, strain DRC41, OD650, 48 h (AID 1152);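 note: E. coli MC1000 strain DRC41 lacking acrAB efflux pump and sulA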; settings: E. coli DRC41 (acrAB sulA), higher = more signal, called active from +8 up or from −8 down
[2] = small-molecule binders of probe aLefty1, primary screen, biochemical, small-molecule microarray, 635/667 nm fluorescence (AID 1153); settings: higher = more signal;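 note: score merges spot fluorescence with signal-to-noise ratio from the scanned slide images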
[3] = PSAC antagonists in infected red cells, primary screen, cell-based, P. falciparum Indochina, OD700, 1 h (AID 1154); settings: P. falciparum Indochina infected RBC osmotic lysis, higher = more signal, called active from +8 up or from −8 down
[4] = PSAC antagonists in infected red cells, primary screen, cell-based, P. falciparum Indochina, OD700, 2 h (AID 1155);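 note: lysis reports solute entry through the parasite surface anion channel PSAC; channel blockers reduce lysis of infected cells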; settings: P. falciparum Indochina infected erythrocytes, osmotic lysis OD700; higher = more signal, called active from +8 up or from −8 down
[5] = osmotic lysis modulators in infected erythrocytes, primary screen, PSAC antagonist project, cell-based, P. falciparum Indochina, OD700, 3 h (AID 1156); settings: higher = more signal, called active from +8 up or from −8 down
[6] = PSAC antagonists in infected red cells, primary screen, cell-based, P. falciparum Indochina, OD700, 18 h (AID 1157); settings: P. falciparum Indochina infected erythrocytes, osmotic lysis OD700, 18 h; higher = more signal, called active from +8 up or from −8 down
[7] = modulators of S6 phosphorylation in cells, primary screen, cell-based, A549, cytoblot, luminescence, serum-stimulated (AID 1158); settings: A549 phospho-S6 cytoblot, 5 h, higher = more signal;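 note: serum-stimulated A549 lung adenocarcinoma cells; signal is phosphorylated S6 detected by cytoblot immunostaining with HRP secondary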
[8] = target: NADPH oxidase 2 (Homo sapiens) (UniProt P04839); assay: NOX2-dependent H2O2 signal modulators, primary screen, NOX inhibitor project, cell-based, HEK293-NOX2, PMA-stimulated, Amplex Red fluorescence (AID 1159); settings: 45 min, higher = more signal, called active from +8 up or from −8 down; note: test concentration not given here
NADPH oxidase 2 (Homo sapiens), sequence (P04839 whole entry, looked up): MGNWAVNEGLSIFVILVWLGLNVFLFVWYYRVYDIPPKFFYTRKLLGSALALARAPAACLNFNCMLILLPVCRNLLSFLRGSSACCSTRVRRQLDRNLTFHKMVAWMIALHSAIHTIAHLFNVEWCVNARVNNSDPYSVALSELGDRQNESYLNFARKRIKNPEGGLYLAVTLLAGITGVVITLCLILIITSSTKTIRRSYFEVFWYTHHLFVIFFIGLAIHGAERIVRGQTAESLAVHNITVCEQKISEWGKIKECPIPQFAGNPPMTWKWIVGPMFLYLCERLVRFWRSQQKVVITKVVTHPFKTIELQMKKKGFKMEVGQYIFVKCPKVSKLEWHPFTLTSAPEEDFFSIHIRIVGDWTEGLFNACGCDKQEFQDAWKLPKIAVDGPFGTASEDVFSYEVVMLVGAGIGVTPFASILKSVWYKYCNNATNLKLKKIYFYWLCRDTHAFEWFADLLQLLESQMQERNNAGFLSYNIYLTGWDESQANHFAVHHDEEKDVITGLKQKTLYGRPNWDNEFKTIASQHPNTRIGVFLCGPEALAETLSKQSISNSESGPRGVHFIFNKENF

[9] = target: NADPH oxidase 4 (Homo sapiens) (UniProt Q9NPH5); assay: NOX4-dependent H2O2 signal modulators, primary screen, NOX inhibitor project, cell-based, HEK293-NOX4, tetracycline-induced, Amplex Red fluorescence (AID 1160); settings: 45 min, higher = more signal, called active from +8 up or from −8 down
NADPH oxidase 4 (Homo sapiens), sequence (Q9NPH5 whole entry, looked up): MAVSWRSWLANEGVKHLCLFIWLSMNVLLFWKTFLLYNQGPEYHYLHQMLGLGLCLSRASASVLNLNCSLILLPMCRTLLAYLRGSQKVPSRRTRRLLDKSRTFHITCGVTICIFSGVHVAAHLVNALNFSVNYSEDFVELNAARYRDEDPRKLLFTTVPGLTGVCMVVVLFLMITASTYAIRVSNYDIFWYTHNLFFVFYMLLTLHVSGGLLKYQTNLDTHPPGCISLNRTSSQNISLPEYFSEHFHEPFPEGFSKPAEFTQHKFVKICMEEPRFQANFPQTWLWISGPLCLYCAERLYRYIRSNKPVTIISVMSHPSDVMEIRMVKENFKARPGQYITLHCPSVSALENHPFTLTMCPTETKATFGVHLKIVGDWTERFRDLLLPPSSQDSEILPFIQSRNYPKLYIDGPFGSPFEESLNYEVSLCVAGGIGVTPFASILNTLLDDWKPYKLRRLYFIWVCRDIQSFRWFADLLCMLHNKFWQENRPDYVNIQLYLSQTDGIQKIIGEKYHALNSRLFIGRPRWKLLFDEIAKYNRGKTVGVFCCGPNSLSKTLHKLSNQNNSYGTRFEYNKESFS

[10] = target: NADPH oxidase 5 (Homo sapiens) (UniProt Q96PH1); assay: NOX5-dependent H2O2 signal modulators, primary screen, NOX inhibitor project, cell-based, HEK293-NOX5, Amplex Red fluorescence (AID 1161); settings: HEK293-NOX5, ionomycin, 45 min, higher = more signal
NADPH oxidase 5 (Homo sapiens), sequence (Q96PH1 whole entry, looked up): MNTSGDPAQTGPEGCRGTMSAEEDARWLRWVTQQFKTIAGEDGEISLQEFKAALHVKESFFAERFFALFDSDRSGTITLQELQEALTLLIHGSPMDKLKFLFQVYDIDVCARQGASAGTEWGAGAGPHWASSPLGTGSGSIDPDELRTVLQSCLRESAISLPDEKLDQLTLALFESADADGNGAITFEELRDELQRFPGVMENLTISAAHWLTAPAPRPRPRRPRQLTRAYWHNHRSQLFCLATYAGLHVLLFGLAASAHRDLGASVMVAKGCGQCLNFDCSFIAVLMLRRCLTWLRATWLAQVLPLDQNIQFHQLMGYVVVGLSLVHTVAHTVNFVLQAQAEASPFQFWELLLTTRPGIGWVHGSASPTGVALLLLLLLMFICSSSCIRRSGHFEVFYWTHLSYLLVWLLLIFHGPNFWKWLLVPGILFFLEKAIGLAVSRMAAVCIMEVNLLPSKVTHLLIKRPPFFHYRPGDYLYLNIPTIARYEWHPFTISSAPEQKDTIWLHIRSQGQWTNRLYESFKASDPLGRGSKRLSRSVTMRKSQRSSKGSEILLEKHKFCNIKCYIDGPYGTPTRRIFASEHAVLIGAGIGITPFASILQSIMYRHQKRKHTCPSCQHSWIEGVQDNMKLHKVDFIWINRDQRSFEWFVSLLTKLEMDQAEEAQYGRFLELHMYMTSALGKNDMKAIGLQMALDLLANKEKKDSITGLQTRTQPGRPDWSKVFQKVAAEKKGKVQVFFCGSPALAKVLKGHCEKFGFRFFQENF

[11] = A549 cell viability effects, profiling panel, calcein-AM fluorescence, 48 h, basal (AID 1162); settings: higher = more signal; note: test concentration not given here
[12] = adipocyte viability effects, profiling panel, cell-based, 3T3-L1 adipocytes, calcein-AM fluorescence, 48 h, basal (AID 1163); settings: 3T3-L1 adipocytes viability, higher = more signal; note: test concentration not given here
[13] = HepG2 cell viability effects, profiling panel, calcein-AM fluorescence, 48 h, basal (AID 1164); settings: higher = more signal; note: test concentration not given here
[14] = MM1S cell viability effects, profiling panel, calcein-AM fluorescence, 48 h, basal (AID 1165); settings: higher = more signal;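 note: viability of MM1S multiple myeloma cells under basal unstimulated conditions; test concentration not given here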
[15] = basal RPMI8226 viability, no added stimulus, profiling panel, cell-based, calcein-AM fluorescence, 48 h, PK04 Diversity Set (AID 1166); settings: RPMI8226 myeloma viability, higher = more signal;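 note: cells grown under basal conditions without added stimulus; test concentration not given here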
[16] = basal HepG2 mitochondrial membrane potential changes, profiling panel, cell-based, JC-1 fluorescence, 24 h, 100 nL compound (AID 1167); settings: higher = more signal; note: test concentration not given here
[17] = basal 3T3-L1 adipocyte mitochondrial potential changes, profiling panel, cell-based, JC-1 fluorescence, 3T3-L1 adipocytes, 24 h, 100 nL compound (AID 1168); settings: JC-1 mitochondrial fluorescence, higher = more signal, called active from +8 up or from −8 down; note: test concentration not given here
[18] = basal RPMI8226 mitochondrial membrane potential changes, profiling panel, cell-based, JC-1 fluorescence, 24 h, 100 nL compound (AID 1169); settings: RPMI8226 myeloma, JC-1 mitochondrial potential fluorescence, higher = more signal; note: test concentration not given here
[19] = basal MM1S mitochondrial membrane potential changes, profiling panel, cell-based, JC-1 fluorescence, 24 h, 100 nL compound (AID 1170); settings: higher = more signal; note: test concentration not given here
[20] = A549 lung cancer cell viability effects, profiling panel, resazurin fluorescence, 24 h, PK04 Diversity Set (AID 1171); settings: higher = more signal, called active from +8 up or from −8 down; note: test concentration not given here

Compound	z-score [1]	composite z-score [2]	z-score [3]	z-score [4]	z-score [5]	z-score [6]	z-score [7]	z-score [8]	z-score [9]	z-score [10]	z-score [11]	z-score [12]	z-score [13]	z-score [14]	z-score [15]	z-score [16]	z-score [17]	z-score [18]	z-score [19]	z-score [20]
COC(=O)c1ccc(OC)c(/C=C\CC(OC(=O)c2ccncc2)c2ccccc2)c1 (stereo not given)	2.32 (inactive)	-0.206	20.4 (active)	3.1 (inactive)	0.543 (inactive)	-1.02 (inactive)	1.93	-0.552 (inactive)	0.529 (inactive)	-0.408	1.46	-0.347	1.04	-1.64	-1.5	0.615	0.202 (inactive)	-0.177	0.148	0.271 (inactive)
COc1ccc(CCNC(=O)[C@@H]2c3ccccc3C(=O)N(C(C)C)[C@H]2c2ccc(CO)cc2)cc1	1.73 (inactive)	-0.27	3.24 (inactive)	0.785 (inactive)	1.3 (inactive)	0.376 (inactive)	0.307	-0.219 (inactive)	0.821 (inactive)	0.338	2.2	1.29	0.188	-0.397	1.1	0.733	-0.232 (inactive)	-0.482	0.978	1.12 (inactive)
C=C(COC)/C(=C/C[C@@H](OC(=O)c1ccncc1)c1ccccc1OCCO)c1cnc2ccccc2c1	0.588 (inactive)	0.333	25.7 (active)	11.5 (active)	0.518 (inactive)	1.09 (inactive)	0.261	0.0701 (inactive)	0.217 (inactive)	-1.13	0.746	0.317	-0.316	-3.18	-0.986	2.78	-1.16 (inactive)	-0.527	1.61	0.268 (inactive)
CC[C@@H](O[Si](C#C[Si](C(C)C)(C(C)C)C(C)C)(C(C)C)C(C)C)c1cn(Cc2cccc(Cl)c2)nn1	1.2 (inactive)	0.106	-0.0842 (inactive)	0.523 (inactive)	-0.559 (inactive)	0.0622 (inactive)	-0.559	-0.16 (inactive)	-0.839 (inactive)	-1.62	-0.163	-1.25	0.0222	0.534	0.0929	0.0106	-0.00161 (inactive)	0.0677	-1.25	0.359 (inactive)
O=C(N1CCOCC1)[C@]1(CCS(=O)(=O)c2ccccc2)N=C(c2ccc(OCCCO)cc2)O[C@@H]1c1ccccc1	0.427 (inactive)	0.441	27.2 (active)	20 (active)	3.43 (inactive)	2.61 (inactive)	0.0315	0.348 (inactive)	1.72 (inactive)	1.16	0.569	1.29	0.176	-0.345	-0.0091	1.43	1.14 (inactive)	-0.176	-0.424	0.54 (inactive)
Cc1ccc(S[C@]2(C(=O)NCCN3CCOCC3)CC(=O)N(C(C)C)[C@@H]2c2ccc(CO)cc2I)cc1	3.66 (inactive)	0.11	7.56 (inactive)	0.308 (inactive)	0.651 (inactive)	-0.511 (inactive)	1.86	-0.491 (inactive)	-1.24 (inactive)	1.07	2.91	0.557	2.66	-2.39	-1.47	1.64	0.604 (inactive)	-1.01	-0.635	-1.13 (inactive)
CC(=O)NCCCC[C@@H]1NC(=O)[C@H]2C[C@@H](C(=O)O)[C@@H](c3cccc(OCCO)c3)N2C1=O	-0.442 (inactive)	0.189	1.15 (inactive)	0.821 (inactive)	-1.42 (inactive)	0.253 (inactive)	0.435	0.956 (inactive)	0.197 (inactive)	-0.0358	-0.103	-0.349	0.276	0.34	0.928	0.0103	-0.55 (inactive)	-0.809	-0.401	0.354 (inactive)
COC(=O)[C@@]1(Cc2ccc(F)cc2)[C@H]2c3cc(C(=O)N4CCCC4)n(Cc4ccc(C(F)(F)F)nc4)c3C[C@H]2CN1C(=O)c1ccccc1	-0.984 (inactive)	0.93	2.37 (inactive)	0.229 (inactive)	2.16 (inactive)	0.716 (inactive)	-0.186	0.0745 (inactive)	0.488 (inactive)	-2.46	-0.29	0.585	-1.06	-2.08	-1.37	1.69	-0.439 (inactive)	-0.799	-0.873	0.052 (inactive)
CC[C@@H](O[Si](C#C[Si](C(C)C)(C(C)C)C(C)C)(C(C)C)C(C)C)c1cn([C@H](C)c2ccccc2)nn1	0.854 (inactive)	-0.0601	0.4 (inactive)	0.209 (inactive)	-0.969 (inactive)	0.582 (inactive)	-0.711	-0.0103 (inactive)	-0.507 (inactive)	0.0572	-0.7	-0.685	-0.499	0.375	0.253	-0.0266	-1.02 (inactive)	0.0594	-0.876	0.566 (inactive)

Reference: PubChem BioAssay
